Experimental data published in PubChem BioAssay (NCATS).
Records with an inconclusive call do not appear. Where a call stands in place of a potency, no number is given. Calls of active or inactive are those of the source. Unless noted, the call rests on the fitted dose curve.

Key:
[1] = qHTS for Inhibitors of the Functional Ribonucleoprotein Complex (vRNP) of Lassa (LASV) Arenavirus: Viability assay - alamar blue signal for LASV Primary Screen (AID 1347083; calls by dose curve; tested in HEK293 reporter line; further: nearly all actives have a fitted effect of over 80% in size; further: potency means the concentration at half of the fitted maximal effect)
[2] = qHTS for Inhibitors of the Functional Ribonucleoprotein Complex (vRNP) of Lassa (LASV) Arenavirus: LASV Primary Screen - GLuc reporter signal (AID 1347082; calls by dose curve; tested in HEK293 reporter line; further: nearly all actives have a fitted effect of over 60% in size; further: potency means the concentration at half of the fitted maximal effect)
[3] = Cytotoxicity counterscreen for inhibitors of SARS-CoV-2 cell entry (AID 1645845); further: nearly all actives have a fitted effect of over 50% in size
Procedure, shortened: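 After a 15 min room-temperature ATPLite 1step step, luminescence reflected ATP remaining in HEK293-ACE2 cells exposed to compound for 1 h plus 48 h at 37 C, with percent activity set by cell and no-cell controls.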

[4] = target: Alpha-galactosidase (Coffea arabica) (UniProt Q42656); test: Counterscreen for Glucocerebrosidase Inhibitors: qHTS Assay for Coffee Bean alpha-Galactosidase at pH 4.5 (AID 957; active means well fitted curve in the direction sought with a large enough effect; an effect the other way counts as inactive or inconclusive)
Chain of Alpha-galactosidase (Coffea arabica) (Q42656 whole entry, looked up): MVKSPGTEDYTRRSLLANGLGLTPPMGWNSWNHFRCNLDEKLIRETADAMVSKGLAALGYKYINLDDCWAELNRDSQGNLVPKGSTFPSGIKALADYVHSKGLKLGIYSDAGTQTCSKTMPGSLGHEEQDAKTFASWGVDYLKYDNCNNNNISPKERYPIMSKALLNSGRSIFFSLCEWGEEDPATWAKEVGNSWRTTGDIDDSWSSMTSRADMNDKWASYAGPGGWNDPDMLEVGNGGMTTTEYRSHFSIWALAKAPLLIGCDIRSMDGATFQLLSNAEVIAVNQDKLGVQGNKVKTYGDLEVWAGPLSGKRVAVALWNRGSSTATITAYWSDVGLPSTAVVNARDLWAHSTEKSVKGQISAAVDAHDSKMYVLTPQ
Procedure, shortened: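 Fluorogenic qHTS at pH 4.5 (citrate buffer with Tween-20): 2 nM enzyme, 80 uM 4-MU-alpha-galactoside substrate, compound titrated 0.7 nM to 77 uM, 20 min room temperature. Glycine/NaOH stop; 4-MU read Ex 365/Em 440; Hill-equation AC50 against no-enzyme and enzyme controls.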

[5] = target: Alpha-galactosidase (Coffea arabica) (UniProt Q42656); test: Counterscreen for Glucocerebrosidase Inhibitors: qHTS Assay for Coffee Bean alpha-Galactosidase at pH 5.9 (AID 998; active means well fitted curve in the direction sought with a large enough effect; an effect the other way counts as inactive or inconclusive)
Procedure, shortened: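 In 50 mM citric acid pH 5.9 with 0.005% Tween-20, coffee bean enzyme hydrolyses 80 uM 4-MU alpha-D-galactopyranoside over 20 min at RT. Activity is normalized to controls; AC50 comes from Hill-modelled concentration-response data.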

[6] = Inducers of the Endoplasmic Reticulum Stress Response (ERSR) in human glioma: Validation (AID 504836; active means well fitted curve in the direction sought with a large enough effect; an effect the other way counts as inactive or inconclusive)
Procedure, shortened: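 Stably transfected U87-MG human glioma cells carrying a GRP78-based luminescent sensor were seeded at 1000 cells/well, pin-dosed with compounds and incubated 16 h. Luciferase reagent was then added, and end-point luminescence was read after 10 min at room temperature.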

[7] = Primary qHTS to identify inhibitors of SARS-CoV-2 cell entry (AID 1645846); conditions: activity change, negative = inhibition: at 57.1 µM (top of the series) unless noted; further: nearly all actives have a fitted effect of over 45% in size
Procedure, shortened: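 Using luciferase-reporting pseudoviruses carrying Wuhan-Hu-1 spike, the screen tracks entry into stably ACE2-expressing cells over 48 hr. Activity is expressed relative to spike particles versus particles lacking any fusion protein.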

[8] = Validation screen for inhibitors of Lassa infection (AID 463096); further: potency means the concentration at half of the fitted maximal effect

Question: With `CC(=O)OC1(C)CC(C)C(=O)C(C(O)CC2CC(=O)NC(=O)C2)C1` (centres undefined) as the compound, how does the Potency [1] read?
Answer: inactive

Question: Which Potency [2] does the source give for `CCN(CC)CCCC(C)Nc1nc(C)cc(Nc2ccc3nc(C)cc(N)c3c2)n1` (centres undefined) here?
Answer: inactive

Question: What about the Potency [3] of the same compound?
Answer: inactive

Question: For `CN(C)c1cc2c(Nc3ccc4c(cnn4Cc4ccccc4)c3)ncnc2cn1`, which outcome [4] is on record?
Answer: inactive

Question: And the outcome [5]?
Answer: inactive

Question: What about the outcome [6] of the same compound?
Answer: inactive

Question: And the Potency [2]?
Answer: inactive

Question: Which Potency [2] does the source give for `CCOC(=O)N1c2ccc(C(F)(F)F)cc2[C@@H](N(Cc2cc(C(F)(F)F)cc(C(F)(F)F)c2)C(=O)OC)C[C@H]1CC` here?
Answer: inactive

Question: And the Potency [3]?
Answer: inactive

Question: What about the Potency [7] of the same compound?
Answer: inactive

Question: What does the source list for `CNCCc1cnc(CCC(c2ccccc2)c2ccccc2)[nH]1`?
Answer: outcome [6]: inactive; Potency [2]: inactive

Question: With `COCCOc1nc(-c2ccc(Cl)c(Cl)c2)n(-c2ccc(NC(=O)CCl)cc2)n1` as the compound, how does the Potency [1] read?
Answer: inactive

Question: Which Potency [1] does the source give for `Oc1ccc(C2=Cc3ccc(O)cc3OC2)cc1` here?
Answer: 24.3 µM (active)

Question: With `CC(C)ON([C@@H](C(=O)NO)C(C)C)S(=O)(=O)c1ccc(-c2ccccc2)cc1` as the compound, how does the outcome [6] read?
Answer: inactive

Question: What about the Potency [2] of the same compound?
Answer: inactive

Question: With `CCOC(=O)N1CCN(/[N+]([O-])=N/Oc2ccc([N+](=O)[O-])cc2[N+](=O)[O-])CC1` as the compound, how does the outcome [6] read?
Answer: inactive

Question: And the Potency [2]?
Answer: inactive

Question: What about the Potency [3] of the same compound?
Answer: inactive

Question: What about the activity change, negative = inhibition [7] of the same compound?
Answer: -5.73%

Question: With `Oc1cc(-c2nc(-c3ccccc3)[nH]c2-c2ccncc2)ccc1Cl` as the compound, how does the Potency [1] read?
Answer: 1.53 µM (active)

Question: For `CC[C@]12C=CCN3CC[C@@]4(c5cc([C@@]6(C(=O)OC)C[C@H]7C[C@@H](C(C)(F)F)CN(Cc8c6[nH]c6ccccc86)C7)c(OC)cc5N(C)[C@H]4[C@@](O)(C(=O)OC)[C@H]1OC(C)=O)[C@@H]32`, which Potency [1] is on record?
Answer: 0.0172 µM (active)

Question: Which Potency [8] does the source give for `CCC1(O)CC2CN(CCc3c([nH]c4ccccc34)[C@@](C(=O)OC)(c3cc4c(cc3OC)N(C=O)C3[C@]45CCN4CC=C[C@@](CC)([C@@H](OC(C)=O)[C@]3(O)C(=O)OC)[C@H]45)C2)C1` (some centres undefined) here?
Answer: 20 µM (active)

Question: What about the outcome [6] of the same compound?
Answer: inactive

Question: And the Potency [2]?
Answer: inactive

Question: Which Potency [1] does the source give for `C[C@@]12C(=O)OC(=O)[C@@]1(C)C1CCC2O1` here?
Answer: 19.3 µM (active)

Question: Which Potency [2] does the source give for `COc1ccc(-n2c(C)c([N+](=O)[O-])c3ccc(O)cc32)cc1` here?
Answer: inactive

Question: What about the Potency [3] of the same compound?
Answer: inactive

Question: What about the activity change, negative = inhibition [7] of the same compound?
Answer: -4.69%

Question: Which results are given for `CN1CCCC1CCOC(C)(c1ccccc1)c1ccc(Cl)cc1` (centres undefined)?
Answer: Potency [8]: 10 µM (active); outcome [6]: inactive; Potency [2]: inactive

Question: What does the source list for `Cc1cc(Nc2ncnc3ccc(-c4ccc(CNCCS(C)(=O)=O)o4)cc23)ccc1Oc1ccn2ncnc2c1`?
Answer: Potency [2]: 15.3 µM (active); Potency [3]: inactive; Potency [7]: inactive

Question: With `O=c1cc(-c2ccccc2)[nH]c2nc(Cl)ccc12` as the compound, how does the outcome [4] read?
Answer: inactive

Question: What about the outcome [5] of the same compound?
Answer: inactive

Question: What about the Potency [8] of the same compound?
Answer: inactive

Question: What about the outcome [6] of the same compound?
Answer: inactive

Question: And the Potency [2]?
Answer: inactive

Question: Which Potency [1] does the source give for `C=C1C(=O)C=C[C@]2(C)C[C@@H]3OC(=O)[C@](C)(O)[C@H]3C[C@@H]12` here?
Answer: 14.1 µM (active)

Question: With `COc1ccc(COc2cc3oc(=O)c4cc(C(C)O)ccc4c3cc2OC)cc1` (centres undefined) as the compound, how does the Potency [2] read?
Answer: inactive

Question: And the Potency [3]?
Answer: inactive

Question: And the activity change, negative = inhibition [7]?
Answer: -25.6%
